Bioassay records (PubChem)
BRCA1 expr act – qHTS Assay to Identify Small Molecule Activators of BRCA1 Expression | hit rate 1.1% among 380,000 | MCF7-BRCA1-FFLuc reporter, luminescence, 48 h; response scale: scaled: vehicle 0%, 10 µM genistein 100% | Potency, µM (titrated, usually from 46.1 µM), hits mostly activators; note: nearly all actives have a fitted effect of over 80% in size
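48 h compound treatment of MCF7-BRCA1-FFLuc cells (phenol-red free MEM, 37 °C), then 15 min with luciferase substrate and luminescence imaging.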
ERG-DNA inh – qHTS for Small Molecule Inhibitors of the ERG Ets/DNA interaction | fluorescence polarization, His-ERG Ets domain / labelled DNA | hit rate 0.028% among 370,000 | Potency, µM (highest dose often 76.9 µM), actives largely listed as inhibitors; active = well fitted inhibition curve with a large enough effect in the polarisation, with a control signal flat; inconclusive = small, poorly fitted or top-dose-only effect, or effect the other way, or a change in a side signal; inactive = no such curve, though single readings can be large or run the other way; the % refers to the polarisation;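 note: polarization taken with two DNA probes labelled with fluorescein and Texas red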
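His-tagged ERG Ets domain (1 uM in the protein solution; 300mM KCl, 50mM Tris-HCl, 1mM EDTA, 1mM DTT, pH 7.5) received compound, then a probe mix of 5 nM fluorescein-DNA and 100nM Texas-615-DNA. Fluorescence polarization was read for both dyes.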
RGS12 GoLoco inh – qHTS Assay for Inhibitors of RGS12 GoLoco Motif Activity (Red Fluorophore). Gai1:RGS12 GoLoco peptide FP, rhodamine, 10 min. AID 880, 2007. Potency, µM (doses to about 61.6 µM), hits mostly inhibitors. Guanine nucleotide-binding protein G(i) subunit alpha-1 (Homo sapiens), P63096. hit rate 0.44% among 230,000; active = well fitted inhibition curve with a large enough effect, not every such curve was filed as active; inactive = no such curve, though single readings can be large or run the other way; note: nearly all actives have a fitted effect of over 30% in size
Target sequence (P63096 whole entry, looked up): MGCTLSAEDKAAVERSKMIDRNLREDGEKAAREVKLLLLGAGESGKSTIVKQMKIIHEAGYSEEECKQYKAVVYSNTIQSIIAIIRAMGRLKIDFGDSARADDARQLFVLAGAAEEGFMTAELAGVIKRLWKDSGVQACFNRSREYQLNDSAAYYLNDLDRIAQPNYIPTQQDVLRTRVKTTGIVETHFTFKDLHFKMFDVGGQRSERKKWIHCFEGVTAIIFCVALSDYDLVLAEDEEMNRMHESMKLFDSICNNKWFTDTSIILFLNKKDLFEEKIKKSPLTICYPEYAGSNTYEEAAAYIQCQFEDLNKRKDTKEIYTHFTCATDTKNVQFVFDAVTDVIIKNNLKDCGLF
Apoferritin bind – qHTS Assay for Identification of Novel General Anesthetics; apoferritin/1-aminoanthracene competitive binding, fluorescence; Potency, µM (highest dose often 77.5 µM), usual class: inhibitors; hit rate 0.074% among 350,000; AID 485281, 2010; note: nearly all actives have a fitted effect of over 20% in size
Target sequence (P02791 2-175 limits assumed): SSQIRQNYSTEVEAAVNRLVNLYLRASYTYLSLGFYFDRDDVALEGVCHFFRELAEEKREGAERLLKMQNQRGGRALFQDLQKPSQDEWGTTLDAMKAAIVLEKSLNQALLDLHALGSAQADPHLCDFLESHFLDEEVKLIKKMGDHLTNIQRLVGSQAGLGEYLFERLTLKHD
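Read-out: endpoint 1-AMA fluorescence, excitation 380 nm and emission 535 nm, after compounds sit 10 min at room temperature with 10 uM horse-spleen apoferritin in 50% saturated 1-AMA/PBS. Values come from four-parameter Hill fits.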
Of the large screens only hits and unclear results are named; the others gave an inactive call. The list is not random: actives were taken first. Their share in the collection is about 1.2%. Unless noted, calls come from the whole dose curve; as a rule, active = well fitted curve in the direction sought with a large enough effect; inconclusive = small, poorly fitted or top-dose-only effect, or another doubt; inactive = no such curve, though single readings can be large; an effect the other way counts as inactive or inconclusive.

COc1cc(OC)c(NC(=O)NCCn2nnc3cc(S(=O)(=O)N(C)C)ccc32)cc1Cl	none (no result: RGS12 GoLoco inh)
CC(C)[C@@H](CO)NC(=O)c1ccc2c3n(nc2c1)-c1ccc(Cl)cc1CO3	BRCA1 expr act 4µM
O=[N+]([O-])c1ccc(OCCCOc2cccc3cccnc23)cc1	none (no result: RGS12 GoLoco inh)
Cc1ccc(N)cc1O	none (no result: Apoferritin bind)
CCOC(=O)c1ccc(NC(=S)N2CCC(O)CC2)cc1	BRCA1 expr act 13µM
CCn1c(CCCOc2ccc(Cl)cc2Cl)n[nH]c1=S	BRCA1 expr act 6.31µM
Cc1cc2c(nn1)CCc1nonc1-2	none
COc1c(C)cccc1C(=O)Nc1ccc(N2CCOCC2)c(Cl)c1	BRCA1 expr act 2.51µM
CC1(C)CC(=O)C(C2C3=C(CC(C)(C)CC3=O)Oc3ccc4ccccc4c32)C(=O)C1 (stereo not given)	BRCA1 expr act 7.9µM
Cn1c(NC2CCCCC2)cc(=O)n(C)c1=O	none (no result: RGS12 GoLoco inh)
COc1ccccc1CNC(=O)CCCCn1c(=O)c2ccccc2n(CC(=O)Nc2cccc(Cl)c2)c1=O	none (no result: RGS12 GoLoco inh)
CN1CCN(c2ccnc(N(C)CCCCCCN)n2)CC1	none (no result: ERG-DNA inh, RGS12 GoLoco inh, Apoferritin bind)
CCOC(=O)c1ccc(NC(=O)C23CCC(C)(C(=O)O2)C3(C)C)cc1 (stereo not given)	BRCA1 expr act 10µM
Cc1cc(Cl)ccc1OCC(=O)OCC(=O)Nc1ccc(Cl)cn1	none (no result: ERG-DNA inh, RGS12 GoLoco inh, Apoferritin bind)
CCc1ccc(NC(=O)CSc2nnc(-c3ccccc3)n2C)cc1	none (no result: ERG-DNA inh, RGS12 GoLoco inh, Apoferritin bind)
Oc1ccc(-c2nnc(SCc3ccccc3)o2)cc1	BRCA1 expr act 10µM, Apoferritin bind inconclusive (no result: RGS12 GoLoco inh)
Cc1ccccc1NC(=O)c1ccc2c(c1)N(C)CCS2	BRCA1 expr act inconclusive (no result: RGS12 GoLoco inh)
CO[C@H]1/C=C\O[C@@]2(C)Oc3c(C)c(O)c4c(O)c(c(C=NN5CCN(C6CCCC6)CC5)c(O)c4c3C2=O)NC(=O)C(C)=CC=C[C@H](C)[C@H](O)[C@@H](C)[C@@H](O)[C@@H](C)[C@H](OC(C)=O)[C@H]1C	none (no result: ERG-DNA inh, RGS12 GoLoco inh, Apoferritin bind)
CSc1ccc(/C=N/n2c(C)cc(C)cc2=O)cc1	BRCA1 expr act 10µM
CCCCn1c(N)c(Br)c(=O)[nH]c1=O	none
CCCN1CNc2c(c(=O)[nH]c(=S)n2CCC(C)C)C1	none (no result: ERG-DNA inh, RGS12 GoLoco inh, Apoferritin bind)
Cc1cc(C)c(NC(=O)C2CCN(C(=O)N3CCOc4ccccc43)CC2)c(C)c1	Apoferritin bind inconclusive (no result: BRCA1 expr act, RGS12 GoLoco inh)
O=[N+]([O-])c1ccc(CNc2ccc(Cl)cc2)s1	Apoferritin bind 14.1µM (no result: RGS12 GoLoco inh)
Cc1ccc(-c2nnc(SCc3ccccc3)o2)cc1	none (no result: BRCA1 expr act, RGS12 GoLoco inh)
COc1ccc2[nH]cc(C(=O)CNc3nccs3)c2c1	none (no result: ERG-DNA inh, RGS12 GoLoco inh, Apoferritin bind)
O=C(O)c1ccc(CNc2ncnc3nc[nH]c23)cc1	none (no result: ERG-DNA inh, RGS12 GoLoco inh, Apoferritin bind)
CC1CCc2c(sc(/N=C/N(C)C)c2C#N)C1 (stereo not given)	BRCA1 expr act 12.6µM
COc1ccc(C(=O)c2sc(Nc3ccc(NC(C)=O)cc3)nc2C)cc1	Apoferritin bind inconclusive (no result: RGS12 GoLoco inh)
CNc1cncc(-c2cccc(O)c2)n1	none (no result: ERG-DNA inh, RGS12 GoLoco inh, Apoferritin bind)
Cc1cnc(NC(=O)CSc2nnc(-c3ccccc3)o2)s1	BRCA1 expr act 3.98µM
CN1CCCN(Cc2nc(-c3ccc(Cl)cc3)no2)CC1	BRCA1 expr act 12.6µM
CCC(C)c1ccc(NC(=O)N2CCOCC2)cc1 (stereo not given)	BRCA1 expr act 10µM (no result: RGS12 GoLoco inh)
Cc1ccc(OCc2ccccc2C)c([N+](=O)[O-])n1	Apoferritin bind inconclusive (no result: RGS12 GoLoco inh)
CCn1c(C)nc2cc(C(=O)NNC(=S)Nc3ccc(F)cc3)ccc21	BRCA1 expr act 10µM
Cc1nc(NCC(=O)c2c[nH]c3ccccc23)sc1C	none (no result: ERG-DNA inh, RGS12 GoLoco inh, Apoferritin bind)
C/C(=N\OC(=O)c1ccc(Cl)cc1)c1sc(-c2ccccc2)nc1C	BRCA1 expr act 3.98µM
CCOC(=O)C(C)Sc1ccc2nnc(-c3ccc(OCC)cc3)n2n1 (stereo not given)	none (no result: ERG-DNA inh, RGS12 GoLoco inh, Apoferritin bind)
Cc1ccc2nc(SCc3nc4ccccc4c(=O)[nH]3)[nH]c2c1	BRCA1 expr act 3.98µM
CNC(=O)c1c(NC(=O)C2=COCCO2)sc2c1CCC(C)C2 (stereo not given)	none (no result: RGS12 GoLoco inh)
CN(C)c1ccc(/C=C2\NC(=O)NC2=O)cc1	none (no result: ERG-DNA inh, RGS12 GoLoco inh, Apoferritin bind)
COC(=O)CCn1nnc(-c2ccc(C)cc2)n1	none
Cc1c(C(=O)N2CCc3ccccc32)oc2c1C(=O)CC(C)(C)C2	BRCA1 expr act 13µM
CCCCCCC[n+]1c(/C=C/c2ccc(N(C)C)cc2)sc2ccccc21	none (no result: ERG-DNA inh, RGS12 GoLoco inh, Apoferritin bind)
